Hit rate of the full screen: of about 96,000 compounds, about 1,200 (1.2%) were called active. Rule as the data show it: active = activation fold above about 2; inactive = the rest. What follows is part of a selection rich in actives, with near analogues and random picks from the rest.
Biological target: Alkaline phosphatase, placental type (Homo sapiens) (UniProt P05187)
Test: PLAP enzyme activators, biochemical, luminescence, HTS (AID 696)
Settings: purified PLAP enzyme, luminescent substrate read-out; at 20 µM; active compounds read high

Alkaline phosphatase, placental type (Homo sapiens), sequence (P05187 whole entry, looked up): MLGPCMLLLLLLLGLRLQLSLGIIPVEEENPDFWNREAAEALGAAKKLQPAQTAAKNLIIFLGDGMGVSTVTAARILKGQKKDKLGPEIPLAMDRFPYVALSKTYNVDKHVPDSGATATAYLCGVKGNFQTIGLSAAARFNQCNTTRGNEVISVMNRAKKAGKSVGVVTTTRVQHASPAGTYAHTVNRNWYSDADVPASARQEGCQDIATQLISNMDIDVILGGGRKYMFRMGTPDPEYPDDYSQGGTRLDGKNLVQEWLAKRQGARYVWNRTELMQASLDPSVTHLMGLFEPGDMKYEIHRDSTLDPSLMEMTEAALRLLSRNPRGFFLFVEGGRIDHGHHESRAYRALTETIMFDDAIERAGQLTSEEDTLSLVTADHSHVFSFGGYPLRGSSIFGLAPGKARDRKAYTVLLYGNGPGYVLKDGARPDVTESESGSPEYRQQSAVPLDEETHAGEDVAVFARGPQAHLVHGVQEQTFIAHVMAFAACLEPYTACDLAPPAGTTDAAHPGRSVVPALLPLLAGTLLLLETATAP

Row | SMILES | activation fold
1 | Nc1nc(SCc2ccccc2Cl)n[nH]1 | 1.5 (inactive)
2 | CCOc1ccc(C(CCc2ccccc2)NC(=O)c2ccc(OC)c(OC)c2)cc1OCC (stereo not drawn) | 2.2 (active)
3 | Cc1sc(NC(=S)NC(=O)c2cccs2)nc1-c1ccc(CC(C)C)cc1 | 1.5 (inactive)
4 | Cc1c(C(=O)CN2CCOCC2)[nH]c2ccccc12 | 0.9 (inactive)
5 | O=C(Nc1nnc(CCOCCOCCc2nnc(NC(=O)c3ccco3)s2)s1)c1ccco1 | 2 (active)
6 | O=C(OCN1C(=O)c2ccccc2C1=O)/C(=C\c1ccco1)NC(=O)c1ccccc1 | 1.1 (inactive)
7 | CCNC(=S)NNC(=O)Cc1ccccc1 | 1.3 (inactive)
8 | Cc1cccc(NC(=O)CSc2nnc(-c3ccco3)o2)c1 | 2 (active)
9 | CC/C(C)=N/Nc1nc2sc3c(c2c(=O)[nH]1)CC(C)(C)OC3 | 1.1 (inactive)
10 | CCOC(=O)C1=NNC2(c3ccc(Cl)cc3)C(=O)N(c3cc(C)cc(C)c3)C(=O)C12 (stereo not drawn) | 1.1 (inactive)
11 | CCOc1ccccc1Oc1cn[nH]c1-c1ccc(OC)cc1O | 2.8 (active)
12 | Cc1occc1C(=O)NNC(=S)NCC(C)C | 2.3 (active)
13 | O=C1C(Cl)=C(N2CCOCC2)C(=O)N1c1ccccc1 | 1 (inactive)
14 | COCCCNCC(=O)Nc1sc(C)c(C)c1C(=O)OC | 2.2 (active)
15 | Cc1ccc(/C=N\n2c(-c3ccccc3)n[nH]c2=S)s1 | 1.3 (inactive)
16 | Cc1occc1C(=O)Nc1nnc(-c2ccncc2)s1 | 1 (inactive)
17 | COC(=O)CSc1snnc1-c1ccc(Cl)c(Cl)c1 | 1 (inactive)
18 | COc1ccc(NC(=O)CN2CCN(S(=O)(=O)c3ccc(F)cc3)CC2)cc1Cl | 1.1 (inactive)
19 | COc1ccc([N+](=O)[O-])cc1N(CC(O)Cn1nnc2ccccc21)S(=O)(=O)c1ccc(C)cc1 (stereo not drawn) | 1.4 (inactive)
20 | CCn1c(C)nc2cc(C(=O)NNS(=O)(=O)c3ccc(C)cc3C)ccc21 | 1 (inactive)
21 | CCOc1ccc2nc(NCCNS(=O)(=O)c3ccccc3)c(C#N)cc2c1 | 1 (inactive)
22 | CC(OC(=O)CN1C(=O)C2CCCCC2C1=O)C(=O)Nc1ncc(Cl)cc1Cl (stereo not drawn) | 0.9 (inactive)
23 | Cc1cc(/C=C2/SC(=O)N(CC(=O)OC(C)C)C2=O)c(C)n1C | 1 (inactive)
24 | Cc1ccc(-n2nc(N)c3c(=O)oc(N(C)C)nc32)cc1 | 1.1 (inactive)
25 | c1ccc2c(c1)OCC(CNc1ncnc3nc[nH]c13)O2 (stereo not drawn) | 1.6 (inactive)
26 | O=P(O)(CP(=O)(c1ccccc1)c1ccccc1)c1ccccc1O | 1 (inactive)

Row | SMILES | activation fold
27 | Cc1cccc(N2CCN(S(=O)(=O)c3ccc4[nH]c(=O)c(=O)[nH]c4c3)CC2C)c1 (stereo not drawn) | 2.2 (active)
28 | Nc1nc(SCCOc2ccccc2)n[nH]1 | 2 (active)
29 | O=C(CSc1ncn[nH]1)Nc1ccnc2ccccc12 | 1.9 (inactive)
30 | COc1ccccc1Nc1nc(N)nc(CN(C)C2CCCCC2)n1 | 1.3 (inactive)
31 | O=C(Nc1ncccn1)c1cccs1 | 0.9 (inactive)
32 | C=C(C)COc1ccc(-c2n[nH]c(C)c2-c2ccccc2OC)c(O)c1 | 1 (inactive)
33 | O=C(O)CSCNC(=O)CC12CC3CC(CC(C3)C1)C2 | 1.2 (inactive)
34 | CCOC(=O)c1sc(NC(=O)CSc2nnc(-c3ccco3)o2)c(C(=O)OCC)c1C | 1 (inactive)
35 | Cc1ccc(C)c(N2CCN(S(=O)(=O)c3ccc4c(c3)oc(=O)n4C)CC2)c1 | 1.4 (inactive)
36 | CC(C)(C)c1ccc(C(=O)CSc2ncn[nH]2)cc1 | 1.5 (inactive)
37 | O=C(c1cccs1)N1CCN(Cc2ccc3c(c2)OCO3)CC1 | 1.2 (inactive)
38 | Cc1nonc1NC(=O)c1ccccc1Br | 1.2 (inactive)
39 | CCCc1ccc(OCC(=O)NNC(=S)NC(=O)c2ccco2)cc1 | 1.2 (inactive)
40 | CN1CCN(S(=O)(=O)c2ccc3[nH]cc(C(=O)O)c(=O)c3c2)CC1 | 1.1 (inactive)
41 | Cc1ccc(C(=O)Nc2c(C#N)c(C)c(C)n2Cc2ccccc2)cc1 | 0.9 (inactive)
42 | COc1ccc(CCNC(=O)COC(=O)c2ccc[nH]c2=O)cc1 | 1 (inactive)
43 | COc1ccc(CCNc2ncnc3nc[nH]c23)cc1OC | 1.8 (inactive)
44 | CC1CC(c2ccccc2)n2nc(NC(=O)c3cccs3)nc2N1 (stereo not drawn) | 2.1 (active)
45 | CCCC(=O)Nc1cc(OCC)c(NC(=O)NC2CCCCC2)cc1OCC | 0.9 (inactive)
46 | Cc1cccc(NC(=O)CSc2nnc(CCCCCNC(=O)OC(C)(C)C)o2)c1C | 2.4 (active)
47 | O=C(CN1C(=O)CC(c2ccccc2)=Nc2ccccc21)NC1CCCCC1 | 1 (inactive)
48 | Cn1c(=O)[nH]c(=O)c2c1nc(N(CCO)Cc1ccccc1)n2Cc1ccccc1Cl | 0.8 (inactive)
49 | O=C(Nc1ccc2c(c1)OCCO2)c1ccc(Cl)c(S(=O)(=O)N2CCCCC2)c1 | 1.7 (inactive)
50 | Oc1c(C(c2ccco2)N2CCC3(CC2)OCCO3)sc2ncnn12 (stereo not drawn) | 1.7 (inactive)
51 | CC(C)NC(=O)c1ccc(Sc2ccccc2)c([N+](=O)[O-])c1 | 1.2 (inactive)
52 | CC(C)(C)c1ccc(C(=O)NNC(=O)Cc2ccccc2)cc1 | 2.1 (active)

Row | SMILES | activation fold
53 | O=C(CSc1nnc(-c2ccco2)o1)NCC(=O)c1ccccc1 | 1.2 (inactive)
54 | Cc1ccc(NC(=O)N2CCC(O)(c3cccnc3)CC2)cc1 | 0.9 (inactive)
55 | CN(C)Cc1ccccc1C1(O)c2ccccc2CSc2ccccc21 (stereo not drawn) | 1.1 (inactive)
56 | COc1ccc(NC(C)=O)cc1NC(=O)CN1CCN(c2ccccn2)CC1 | 1 (inactive)
57 | COc1ccc(C2N=C(N)N=C(N)N2c2ccccc2)cc1OC (stereo not drawn) | 2.5 (active)
58 | COc1ccc(OCC(=O)NNC(=O)c2ccc(-c3ccccc3)cc2)cc1 | 1.5 (inactive)
59 | O=C1c2ccccc2C(=O)N1CC1c2ccccc2CCN1S(=O)(=O)c1ccccc1 (stereo not drawn) | 1.2 (inactive)
60 | COc1c(F)c(F)c(C(=O)O)c(Nc2ccccc2C)c1F | 1 (inactive)
61 | O=C(COc1ccccc1)Nc1nonc1NC(=O)COc1ccccc1 | 0.9 (inactive)
62 | Cc1cc(C(F)(F)F)n2ncc(-c3ccccc3)c2n1 | 0.9 (inactive)
63 | CCN(C(=O)CSc1ncn[nH]1)c1cccc2ccccc12 | 2.3 (active)
64 | COc1ccc(COC(=O)c2n[nH]c3ccccc23)cc1F | 1.4 (inactive)
65 | Cc1nn(C)cc1/C=C1\CCC/C(=C\c2cn(C)nc2C)C1=O | 1.8 (inactive)
66 | CN(Cc1nc2ccccc2c(=O)[nH]1)Cc1cc(=O)oc2ccc3ccccc3c12 | 1.6 (inactive)
67 | CO/N=C(/CS(=O)(=O)c1ccc(Br)cc1)c1ccc(OC)cc1 | 1.6 (inactive)
68 | O=C(CSCc1ccccc1)N1CCc2ccccc21 | 0.7 (inactive)
69 | CC(=O)c1sc(NC(=O)c2ccc(C)cc2)nc1C | 1.2 (inactive)
70 | CCOc1ccc(Nc2nc(Cc3nnc(SCC(=O)c4ccc(C)cc4)o3)cs2)cc1 | 0.7 (inactive)
71 | COc1ccc(OC)c(NC(=O)CN2CCN(C(=O)c3ccco3)CC2)c1 | 1.2 (inactive)
72 | COc1ccc(NC(C)=O)cc1NC(=O)CN1CCN(C2c3ccccc3-c3ccccc32)CC1 | 2.8 (active)
73 | CC(NC(=O)c1ccco1)C(=O)Nc1nc(-c2ccccn2)cs1 (stereo not drawn) | 2.4 (active)
74 | Cc1noc(C)c1C(=O)N(CC(=O)NC1CCCC1)Cc1ccccc1F | 1 (inactive)
75 | COc1ccc(C(=O)c2c(C)oc3cc([N+](=O)[O-])c(O)c([N+](=O)[O-])c23)cc1 | 0.9 (inactive)
76 | CCN(CC)C(=O)CSC1c2ccccc2C(=O)N1c1ccccc1 (stereo not drawn) | 1.1 (inactive)
77 | COc1ccc(Cl)cc1NC(=O)CN(C)C(=O)CNC(=O)C12CC3CC(CC(C3)C1)C2 | 2 (active)
78 | CCOC(=O)CSc1nnc(CNC(=O)Cc2ccccc2)n1-c1ccccc1OC | 1 (inactive)

Row | SMILES | activation fold
79 | COc1ccc(CNC(=O)CCn2cccc2)cc1 | 1 (inactive)
80 | CC(=O)c1sc(NC(=O)c2cccc3ccccc23)nc1C | 1 (inactive)
81 | COC(=O)c1ccc(NC(=O)c2ccco2)cc1 | 0.8 (inactive)
82 | O=C(Nc1cccc2ccccc12)N1CCN(Cc2ccc3c(c2)OCO3)CC1 | 2.1 (active)
83 | COc1ccc(C)cc1S(=O)(=O)NCCc1ccccc1 | 0.8 (inactive)
84 | CC(Oc1ccc(F)cc1F)C(=O)/C=C/N(C)C (stereo not drawn) | 1.2 (inactive)
85 | COc1ccccc1-c1n[nH]c2c1[C@H](C)CC[C@H]2C(C)C | 1.4 (inactive)
86 | CC1CCCN(C(C(=O)Nc2ccc(C(C)C)cc2)c2ccc3c(c2)OCO3)C1 (stereo not drawn) | 1.6 (inactive)
87 | Cc1ccc(S(=O)(=O)NCCSC(C)(C)C)cc1 | 0.9 (inactive)
88 | COc1ccc(C2SCCN2S(=O)(=O)c2ccccc2)cc1OC (stereo not drawn) | 1.3 (inactive)
89 | N/C(=N\OC(=O)CCc1ccccc1)c1ccc(Cl)cc1 | 0.9 (inactive)
90 | CCC(O)CNc1nc(-n2nc(C)cc2C)nc2sc3c(c12)CC(C)(C)OC3 (stereo not drawn) | 1 (inactive)
91 | Oc1c(C(c2cccs2)N2CCN(c3ccc(F)cc3)CC2)sc2ncnn12 (stereo not drawn) | 2 (active)
92 | Cc1cccc(NC(=S)Nc2ccc(Br)cc2)c1 | 1.2 (inactive)
93 | CN(Cc1ccccc1)c1nc2c(c(=O)[nH]c(=O)n2C)n1CCSc1nc2ccccc2[nH]1 | 2 (active)
94 | C=CCNC(=S)NNc1ncnc2sc3c(c12)CC(C)(C)OC3 | 2.2 (active)
95 | C1=C(CCNc2ncnc3c2cnn3-c2ccccc2)CCCC1 | 0.7 (inactive)
96 | Cc1ccc(CNC(=O)C2CC(c3ccccc3[N+](=O)[O-])=NO2)o1 (stereo not drawn) | 0.9 (inactive)
97 | C/C(=N\NC(=O)Cc1ccc(Cl)cc1)c1ccccn1 | 1.8 (inactive)
98 | CC(C)(O)C(=O)NN(C(=O)c1ccccc1)c1cccc(Br)c1 | 0.9 (inactive)
99 | Cc1ccc(-n2nc3ccc(NC(=O)/C=C/c4ccco4)cc3n2)cc1C | 0.9 (inactive)
100 | CCc1c(C)nc2cc(C)[nH]n2c1=O | 0.9 (inactive)
101 | Cc1ccc(F)c(NC(=O)CCc2ccccc2)c1 | 0.9 (inactive)
102 | COc1cc2c(cc1OC)C(C(=O)NCc1ccco1)C1c3ccccc3CCN1C2=O (stereo not drawn) | 1.2 (inactive)
103 | CCCCNC(=O)C(=O)c1ccccc1NC(C)=O | 0.9 (inactive)

Reference: PubChem BioAssay AID696 (Sanford-Burnham Center for Chemical Genomics, 2007)
